Reference: the supplement of paper PMC10849652
The full data set covers some 8,800 targets. This sample favours those with a hit. About 0.5% of all pairs of compound and target were hits.

Assays:
Test in all cases: log2 fold change, soluble protein after heating vs DMSO (PISA); higher = thermal stabilisation; K562 lysate, 10 uM; active = over 0.2 and 3.5 SD of the protein, either way, in both replicates (recomputed)
[1] = compound: CN1CC[C@H](c2c(O)cc(O)c3c(=O)cc(-c4ccccc4Cl)oc23)[C@H](O)C1 [alvocidib]
How it was run: (§1)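 Quantification was by TMTpro 16plex LC-MS/MS with equalised channel sums, applied to the supernatant after 21,000xg for 90 min. Samples were crude K562 extract at 1 mg/mL protein in PBS pH 7.4 with 1 mM MgCl2, treated with 10 μM compound for 30 min, heated for 3 min across 48°C-58°C, pooled and brought to 0.5% NP-40 at 4°C. Values are log-two fold changes in thermal stability relative to solvent controls, from duplicates.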

[2] = compound: CN1CCc2c(c3ccccc3n2Cc2ccc(C(=O)NO)cc2)C1 [Tubastatin A]
How it was run: as §1

[3] = compound: CNC(=O)C1=CC=CC=C1NC2=NC(=NC=C2Cl)NC3=C(C=C(C=C3)N4CCOCC4)OC
How it was run: as §1

[4] = compound: CNC(=O)c1ccc(Nc2ncc(C(F)(F)F)c(NCc3nccnc3N(C)S(C)(=O)=O)n2)cc1 [defactinib]
How it was run: as §1

[5] = compound: CNc1nc(-c2ccc3c(N)n[nH]c3c2)cc(N2C[C@@H](C(=O)NC3CCCCC3)CC[C@H]2C)n1
How it was run: as §1

[6] = compound: COC(=O)N[C@@H](C)CNc1nccc(-c2cn(C(C)C)nc2-c2cc(Cl)cc(NS(C)(=O)=O)c2F)n1 [encorafenib]
How it was run: as §1

[7] = compound: COC(=O)[C@H](CCSC)NC(=O)C1=C(C=C(C=C1)NC[C@H](CS)N)C2=CC=CC=C2
How it was run: as §1

[8] = compound: COc1cc(Nc2ncc3c(n2)-c2ccc(Cl)cc2C(c2c(F)cccc2OC)=NC3)ccc1C(=O)O [alisertib]
How it was run: as §1

[9] = compound: COc1cc2nc(-c3cc(F)ccc3O)nc(N[C@@H]3CNC[C@H]3C(C)(C)O)c2cc1OC
How it was run: as §1

[10] = compound: COc1cc2ncnc(Nc3ccc(F)c(Cl)c3)c2cc1OCCCN1CCOCC1 [gefitinib]
How it was run: as §1

[11] = compound: CS(=O)(=O)CCNCc1ccc(-c2ccc3ncnc(Nc4ccc(OCc5cccc(F)c5)c(Cl)c4)c3c2)o1 [lapatinib]
How it was run: as §1

[12] = compound: CS(=O)(=O)N1CCN(Cc2cc3nc(-c4cccc5[nH]ncc45)nc(N4CCOCC4)c3s2)CC1 [pictilisib]
How it was run: as §1

[13] = compound: C[C@@H](Oc1cc(-c2cnn(C3CCNCC3)c2)cnc1N)c1c(Cl)ccc(F)c1Cl [crizotinib]
How it was run: as §1

[14] = compound: C[C@H](C1=CC=C(C=C1)C(=O)NC2=C3C=CNC3=NC=C2)N
How it was run: as §1

[15] = compound: C[C@H](Nc1ncnc2nc[nH]c12)c1cc2cccc(Cl)c2c(=O)n1-c1ccccc1 [duvelisib]
How it was run: as §1

[16] = compound: Cc1cc(Nc2cc(CN3CCOCC3)c3nc(C)c(Cc4ccc(Cl)cc4F)n3n2)n[nH]1 [gandotinib]
How it was run: as §1

[17] = compound: Cc1cc(Nc2cc(N3CCN(C)CC3)nc(Sc3ccc(NC(=O)C4CC4)cc3)n2)n[nH]1 [tozasertib]
How it was run: as §1

[18] = compound: Cc1ccc(-n2nc(C(C)(C)C)cc2NC(=O)Nc2ccc(OCCN3CCOCC3)c3ccccc23)cc1 [doramapimod]
How it was run: as §1

[19] = compound: Cc1ccc(NC(=O)c2ccc(CN3CC[C@H](N(C)C)C3)c(C(F)(F)F)c2)cc1Nc1nccc(-c2cncnc2)n1 [bafetinib]
How it was run: as §1

[20] = compound: Cc1cccc(CC(=O)N2CCc3c2ccc(-c2cn(C)c4ncnc(N)c24)c3F)n1
How it was run: as §1

Measured: log2 fold change

PPIL2 (UniProt Q13356)
inactive: [1] -0.006 | [2] -0.1 | [3] -0.006 | [4] -0.024 | [5] 0.056 | [6] -0.004 | [7] 0.036 | [8] -0.018 | [9] 0.027 | [10] 0.005 | [11] -0.034 | [12] -0.014 | [13] -0.037 | [14] -0.011 | [15] -0.047 | [16] -0.019 | [17] 0.047 | [18] 0.043 | [19] -0.022 | [20] 0.054

PDS5A (UniProt Q29RF7)
inactive: [1] 0.023 | [2] -0.21 | [3] 0.016 | [4] 0.016 | [5] -0.054 | [6] 0.048 | [7] -0.003 | [8] 0.014 | [9] 0 | [10] -0.005 | [11] -0.024 | [12] -0.053 | [13] -0.123 | [14] -0.09 | [15] 0.023 | [16] -0.127 | [17] 0.008 | [18] 0.006 | [19] -0.075 | [20] 0.125

PTMA (UniProt P06454)
UniProt P06454, sequence (P06454 whole entry, looked up): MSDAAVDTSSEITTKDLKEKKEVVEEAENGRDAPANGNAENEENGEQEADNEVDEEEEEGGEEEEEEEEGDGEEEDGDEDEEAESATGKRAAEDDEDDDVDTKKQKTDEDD
active: [14] 0.505 | [20] -0.375
inactive: [1] 0.194 | [2] 0.09 | [3] -0.104 | [4] 0.049 | [5] 0.007 | [6] -0.003 | [7] -0.038 | [8] 0.01 | [9] 0.042 | [10] 0.014 | [11] -0.059 | [12] -0.014 | [13] 0.08 | [15] 0.009 | [16] -0.277 | [17] 0.012 | [18] -0.031 | [19] 0.058

PTPN1 (UniProt P18031)
UniProt P18031, sequence (P18031 whole entry, looked up): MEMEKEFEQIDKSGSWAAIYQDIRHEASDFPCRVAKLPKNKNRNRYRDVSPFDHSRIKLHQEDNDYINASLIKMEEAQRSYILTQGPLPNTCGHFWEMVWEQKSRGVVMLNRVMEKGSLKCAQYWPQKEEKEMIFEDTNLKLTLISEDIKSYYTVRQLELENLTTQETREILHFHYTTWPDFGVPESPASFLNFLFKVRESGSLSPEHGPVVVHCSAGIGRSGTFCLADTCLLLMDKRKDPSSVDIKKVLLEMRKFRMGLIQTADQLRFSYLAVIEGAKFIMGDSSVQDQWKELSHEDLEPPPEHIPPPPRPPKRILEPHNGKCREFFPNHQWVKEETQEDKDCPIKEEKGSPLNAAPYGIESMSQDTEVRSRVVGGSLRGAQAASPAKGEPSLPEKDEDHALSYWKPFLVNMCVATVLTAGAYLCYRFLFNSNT
inactive: [1] -0.002 | [2] -0.048 | [3] 0.018 | [4] 0.015 | [5] -0.033 | [6] -0.003 | [7] 0.014 | [8] 0.005 | [9] 0.047 | [10] 0.014 | [11] -0.022 | [12] -0.022 | [13] -0.031 | [14] -0.042 | [15] -0.007 | [16] -0.055 | [17] 0.069 | [18] 0.059 | [19] -0.029 | [20] 0.062

PITRM1 isoform 2 (UniProt Q5JRX3)
UniProt Q5JRX3, sequence (Q5JRX3 whole entry, looked up): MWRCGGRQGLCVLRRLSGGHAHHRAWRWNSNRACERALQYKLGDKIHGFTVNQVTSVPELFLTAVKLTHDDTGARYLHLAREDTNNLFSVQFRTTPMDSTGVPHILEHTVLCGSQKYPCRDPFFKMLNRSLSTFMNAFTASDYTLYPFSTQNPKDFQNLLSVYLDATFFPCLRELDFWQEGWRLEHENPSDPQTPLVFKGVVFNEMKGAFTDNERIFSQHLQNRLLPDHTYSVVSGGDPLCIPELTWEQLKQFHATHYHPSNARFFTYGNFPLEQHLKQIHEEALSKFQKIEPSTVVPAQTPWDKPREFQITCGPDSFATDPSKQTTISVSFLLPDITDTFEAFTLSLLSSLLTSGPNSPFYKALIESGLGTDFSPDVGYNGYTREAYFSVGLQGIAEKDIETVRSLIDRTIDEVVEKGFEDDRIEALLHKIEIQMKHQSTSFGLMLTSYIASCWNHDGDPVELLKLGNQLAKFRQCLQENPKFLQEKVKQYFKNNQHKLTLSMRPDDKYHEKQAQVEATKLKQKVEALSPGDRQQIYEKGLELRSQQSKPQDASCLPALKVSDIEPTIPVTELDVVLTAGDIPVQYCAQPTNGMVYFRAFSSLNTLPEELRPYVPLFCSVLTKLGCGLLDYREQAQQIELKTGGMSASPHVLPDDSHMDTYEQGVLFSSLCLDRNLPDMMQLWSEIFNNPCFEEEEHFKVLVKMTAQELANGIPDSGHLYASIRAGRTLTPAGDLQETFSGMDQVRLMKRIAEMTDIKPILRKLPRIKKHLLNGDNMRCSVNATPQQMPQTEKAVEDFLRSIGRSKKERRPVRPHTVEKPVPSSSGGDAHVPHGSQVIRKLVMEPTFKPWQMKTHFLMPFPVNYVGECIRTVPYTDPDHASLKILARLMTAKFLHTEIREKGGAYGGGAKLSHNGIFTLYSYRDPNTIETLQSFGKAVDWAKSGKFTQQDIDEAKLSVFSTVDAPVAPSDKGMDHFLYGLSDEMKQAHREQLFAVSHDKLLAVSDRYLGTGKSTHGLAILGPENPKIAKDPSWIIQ
inactive: [1] 0.016 | [2] 0.04 | [3] 0.023 | [4] 0.008 | [5] -0.029 | [6] -0.012 | [8] -0.016 | [9] -0.016 | [10] 0.044 | [11] -0.001 | [12] -0.025 | [13] 0.053 | [14] 0.04 | [15] 0.029 | [16] 0.013 | [17] 0.006 | [18] -0.024 | [19] -0.023 | [20] -0.062
active: [7] 0.228

PRKCD (UniProt Q05655)
UniProt Q05655, sequence (Q05655 whole entry, looked up): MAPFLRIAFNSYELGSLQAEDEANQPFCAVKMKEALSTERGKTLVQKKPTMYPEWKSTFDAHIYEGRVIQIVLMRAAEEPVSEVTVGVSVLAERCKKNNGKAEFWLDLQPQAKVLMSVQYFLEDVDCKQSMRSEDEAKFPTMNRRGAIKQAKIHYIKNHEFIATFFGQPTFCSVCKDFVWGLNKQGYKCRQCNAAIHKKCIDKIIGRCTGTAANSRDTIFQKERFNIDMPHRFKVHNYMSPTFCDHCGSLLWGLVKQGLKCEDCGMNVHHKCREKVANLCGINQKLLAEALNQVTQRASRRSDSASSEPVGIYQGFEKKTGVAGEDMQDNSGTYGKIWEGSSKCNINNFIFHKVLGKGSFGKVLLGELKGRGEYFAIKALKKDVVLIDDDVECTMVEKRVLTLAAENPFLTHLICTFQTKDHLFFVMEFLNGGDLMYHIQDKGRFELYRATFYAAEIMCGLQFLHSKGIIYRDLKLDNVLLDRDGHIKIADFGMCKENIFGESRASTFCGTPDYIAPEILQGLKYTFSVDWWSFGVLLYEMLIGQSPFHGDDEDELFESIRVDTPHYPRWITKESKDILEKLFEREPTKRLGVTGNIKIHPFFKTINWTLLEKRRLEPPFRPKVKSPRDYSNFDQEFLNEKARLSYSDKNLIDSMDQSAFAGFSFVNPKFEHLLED
inactive: [1] -0.082 | [2] 0.036 | [3] -0.012 | [4] -0.032 | [5] -0.003 | [6] -0.009 | [7] 0.056 | [8] -0.031 | [10] 0.002 | [11] -0.143 | [12] 0.003 | [13] -0.011 | [14] -0.135 | [15] 0.024 | [16] 0.009 | [17] 0.015 | [18] 0.005 | [19] -0.069 | [20] 0.007
active: [9] 0.235

PTP4A1 (UniProt Q93096)
UniProt Q93096, sequence (Q93096 whole entry, looked up): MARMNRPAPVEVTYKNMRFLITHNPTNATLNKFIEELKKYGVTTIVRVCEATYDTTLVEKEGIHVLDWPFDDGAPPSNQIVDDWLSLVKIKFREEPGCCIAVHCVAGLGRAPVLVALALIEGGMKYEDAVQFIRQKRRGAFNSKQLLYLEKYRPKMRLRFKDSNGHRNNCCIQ
inactive: [1] 0.05 | [2] 0.033 | [3] 0.023 | [4] 0.033 | [5] 0.023 | [6] 0.006 | [7] -0.006 | [8] -0.056 | [9] -0.015 | [10] 0.049 | [11] -0.002 | [12] 0.008 | [13] 0.09 | [14] 0.133 | [15] 0.023 | [16] -0.031 | [17] 0.001 | [18] -0.009 | [19] -0.042 | [20] -0.055

PFKFB2 (UniProt O60825)
UniProt O60825, sequence (O60825 whole entry, looked up): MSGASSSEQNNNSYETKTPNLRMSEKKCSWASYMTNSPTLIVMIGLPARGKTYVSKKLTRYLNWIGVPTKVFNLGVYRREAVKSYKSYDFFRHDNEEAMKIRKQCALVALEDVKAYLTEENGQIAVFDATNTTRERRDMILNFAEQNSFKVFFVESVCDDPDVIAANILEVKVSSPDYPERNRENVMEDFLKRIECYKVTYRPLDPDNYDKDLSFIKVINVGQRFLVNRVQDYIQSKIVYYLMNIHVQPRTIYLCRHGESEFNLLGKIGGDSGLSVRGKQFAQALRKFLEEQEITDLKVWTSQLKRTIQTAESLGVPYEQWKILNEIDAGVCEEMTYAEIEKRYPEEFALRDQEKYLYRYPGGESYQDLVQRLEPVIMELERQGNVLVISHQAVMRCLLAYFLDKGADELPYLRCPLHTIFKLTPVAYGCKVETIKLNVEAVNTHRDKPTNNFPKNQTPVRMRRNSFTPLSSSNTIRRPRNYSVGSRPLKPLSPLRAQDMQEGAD
inactive: [1] 0.017 | [2] -0.045 | [3] 0.03 | [4] -0.02 | [5] -0.035 | [6] 0.015 | [7] -0.124 | [8] 0.014 | [9] 0.006 | [10] 0.014 | [11] 0.006 | [12] 0.001 | [13] 0.017 | [14] -0.016 | [15] -0.015 | [16] -0.035 | [17] 0.038 | [18] -0.018 | [19] -0.07 | [20] 0.01

POLR2B (UniProt P30876)
inactive: [1] -0.008 | [2] -0.092 | [3] 0.057 | [4] 0.004 | [5] -0.026 | [6] 0.022 | [7] 0.121 | [8] 0.002 | [9] -0.018 | [10] 0.012 | [11] 0.009 | [12] -0.048 | [13] -0.054 | [14] -0.032 | [15] 0.001 | [16] -0.018 | [17] -0.016 | [18] 0.046 | [19] -0.067 | [20] 0.036

PTGR2 (UniProt Q8N8N7)
inactive: [1] 0.018 | [2] -0.023 | [3] 0.02 | [4] 0.018 | [5] -0.021 | [6] -0.043 | [8] 0.014 | [9] 0.004 | [10] -0.007 | [11] -0.003 | [12] 0.014 | [13] -0.029 | [14] -0.04 | [15] 0.02 | [16] 0.01 | [17] 0.04 | [18] -0.04 | [19] -0.003 | [20] -0.004
active: [7] 0.694

PES1 (UniProt O00541)
active: [7] 0.35
inactive: [1] -0.017 | [2] -0.044 | [3] 0.05 | [4] 0.005 | [5] 0.017 | [6] 0.006 | [8] 0.028 | [9] -0.003 | [10] 0.007 | [11] 0.006 | [12] 0.005 | [13] -0.001 | [14] -0.027 | [15] 0.01 | [16] -0.025 | [17] 0.004 | [18] -0.021 | [19] -0.014 | [20] 0.064

PRKAB2 (UniProt O43741)
UniProt O43741, sequence (O43741 whole entry, looked up): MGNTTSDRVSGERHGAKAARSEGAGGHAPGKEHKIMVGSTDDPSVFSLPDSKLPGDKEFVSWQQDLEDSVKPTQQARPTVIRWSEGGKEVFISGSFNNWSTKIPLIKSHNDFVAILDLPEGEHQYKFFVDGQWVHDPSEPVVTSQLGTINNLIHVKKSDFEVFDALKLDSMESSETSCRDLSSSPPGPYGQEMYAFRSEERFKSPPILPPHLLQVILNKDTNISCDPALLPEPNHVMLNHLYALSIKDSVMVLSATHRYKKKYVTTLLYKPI
active: [14] -0.698
inactive: [1] -0.122 | [2] -0.016 | [3] 0.286 | [4] 0.057 | [5] 0.062 | [6] -0.04 | [7] -0.09 | [8] -0.062 | [9] 0.058 | [10] -0.126 | [11] -0.029 | [12] 0.09 | [13] -0.013 | [15] 0.019 | [16] 0.25 | [17] 0.111 | [18] 0.039 | [19] 0.052 | [20] 0.142

PRKAR2A (UniProt P13861)
active: [16] -0.232
inactive: [1] -0.028 | [2] -0.019 | [3] -0.176 | [4] -0.085 | [5] -0.017 | [6] 0.037 | [7] 0.142 | [8] 0.002 | [9] -0.062 | [10] 0.024 | [11] 0.036 | [12] -0.094 | [13] 0.013 | [14] 0.006 | [15] -0.025 | [17] 0.015 | [18] 0.036 | [19] -0.026 | [20] 0.031

PRKCSH (UniProt K7ELL7)
inactive: [1] 0.048 | [2] 0.073 | [3] -0.026 | [4] 0.006 | [5] -0.013 | [6] 0.048 | [7] -0.002 | [8] 0.018 | [9] 0.083 | [10] -0.12 | [11] -0.009 | [12] 0.028 | [13] 0.061 | [14] 0.181 | [15] 0.1 | [16] -0.047 | [17] 0.062 | [18] -0.044 | [19] 0.031 | [20] -0.019

PLIN2 (UniProt Q99541)
UniProt Q99541, sequence (Q99541 whole entry, looked up): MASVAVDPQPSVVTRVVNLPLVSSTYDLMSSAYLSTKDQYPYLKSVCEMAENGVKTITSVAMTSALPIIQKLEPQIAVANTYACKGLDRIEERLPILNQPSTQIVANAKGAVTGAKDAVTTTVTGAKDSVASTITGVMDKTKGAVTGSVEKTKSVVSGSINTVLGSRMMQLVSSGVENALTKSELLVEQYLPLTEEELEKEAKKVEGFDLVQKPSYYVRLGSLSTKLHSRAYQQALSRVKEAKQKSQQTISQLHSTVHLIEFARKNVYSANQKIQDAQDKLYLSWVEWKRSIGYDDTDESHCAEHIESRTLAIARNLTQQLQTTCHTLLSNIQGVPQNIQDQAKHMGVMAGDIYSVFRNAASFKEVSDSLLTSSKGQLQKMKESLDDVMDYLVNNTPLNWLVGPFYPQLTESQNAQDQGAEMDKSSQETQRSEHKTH
inactive: [1] -0.008 | [2] -0.107 | [3] -0.014 | [4] 0.049 | [5] 0.002 | [6] 0.061 | [7] -0.107 | [8] 0.044 | [9] -0.071 | [10] 0.104 | [11] -0.009 | [12] -0.041 | [13] -0.038 | [14] 0.023 | [15] 0.014 | [17] 0.096 | [18] -0.003 | [19] -0.067 | [20] 0.011
active: [16] -0.254

PHLDB1 (UniProt Q86UU1)
UniProt Q86UU1, sequence (Q86UU1 whole entry, looked up): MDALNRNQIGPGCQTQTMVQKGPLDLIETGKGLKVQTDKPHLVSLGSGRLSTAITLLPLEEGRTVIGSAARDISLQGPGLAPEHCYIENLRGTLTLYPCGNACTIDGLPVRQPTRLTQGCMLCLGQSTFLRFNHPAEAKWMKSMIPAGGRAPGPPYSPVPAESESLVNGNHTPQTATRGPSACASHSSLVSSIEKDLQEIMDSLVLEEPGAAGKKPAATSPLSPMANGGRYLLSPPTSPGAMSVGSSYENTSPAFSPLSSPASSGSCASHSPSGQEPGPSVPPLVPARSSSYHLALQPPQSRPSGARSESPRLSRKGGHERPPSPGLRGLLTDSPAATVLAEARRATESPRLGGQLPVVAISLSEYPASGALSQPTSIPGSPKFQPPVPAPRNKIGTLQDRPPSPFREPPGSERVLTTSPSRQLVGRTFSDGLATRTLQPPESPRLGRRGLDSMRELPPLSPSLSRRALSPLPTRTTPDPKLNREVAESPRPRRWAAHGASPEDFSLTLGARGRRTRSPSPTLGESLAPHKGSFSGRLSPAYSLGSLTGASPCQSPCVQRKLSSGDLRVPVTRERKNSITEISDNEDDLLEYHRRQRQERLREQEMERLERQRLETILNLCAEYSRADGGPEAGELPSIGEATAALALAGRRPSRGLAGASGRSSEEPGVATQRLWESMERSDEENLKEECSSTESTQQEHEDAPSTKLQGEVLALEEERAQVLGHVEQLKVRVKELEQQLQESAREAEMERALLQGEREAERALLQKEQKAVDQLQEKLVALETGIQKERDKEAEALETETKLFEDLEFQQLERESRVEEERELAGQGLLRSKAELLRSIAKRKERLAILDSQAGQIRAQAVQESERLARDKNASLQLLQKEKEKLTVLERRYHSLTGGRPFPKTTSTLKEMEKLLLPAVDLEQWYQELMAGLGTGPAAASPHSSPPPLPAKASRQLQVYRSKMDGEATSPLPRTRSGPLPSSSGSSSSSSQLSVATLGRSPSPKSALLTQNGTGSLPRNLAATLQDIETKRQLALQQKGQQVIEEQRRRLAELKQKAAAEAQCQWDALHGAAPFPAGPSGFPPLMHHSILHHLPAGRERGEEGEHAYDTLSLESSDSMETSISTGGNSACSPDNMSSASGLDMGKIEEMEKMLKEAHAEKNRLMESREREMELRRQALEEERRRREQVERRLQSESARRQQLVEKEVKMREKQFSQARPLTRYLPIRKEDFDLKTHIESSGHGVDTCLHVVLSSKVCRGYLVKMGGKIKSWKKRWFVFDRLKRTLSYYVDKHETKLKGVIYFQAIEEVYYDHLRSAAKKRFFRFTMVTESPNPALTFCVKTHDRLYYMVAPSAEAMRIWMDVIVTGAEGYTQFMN
inactive: [1] -0.067 | [2] -0.1 | [3] -0.031 | [4] 0.023 | [5] 0.049 | [6] -0.041 | [7] -0.05 | [8] 0.009 | [9] -0.037 | [10] 0.017 | [11] -0.052 | [12] 0.034 | [13] -0.154 | [14] -0.06 | [15] -0.028 | [16] 0.073 | [17] -0.047 | [18] 0.076 | [19] -0.112 | [20] 0.031
